Test results taken from PubChem BioAssay AID1159580 (chemical genetic matrix, 2015).
Hit rate of the full screen: of about 5,500 compounds, about 2,000 (36%) were called active. Inconclusive results (about 18%) are left out. Cut-off read from the data, not from the text of the source: active = normalized growth mostly below about 0.91 (no sharp cut-off); inconclusive = no clear call, values can overlap the other calls; inactive = mostly above about 0.92. The list shows a part of the results.

Test: chemical genetic growth profiling, strain panel (AID 1159580);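 note: tested at 20 µM; growth read once vehicle control cultures reached saturation at 30 °C; 1 = growth at the plate median or of vehicle wells; lower values mean less growth of the strain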
Conditions: growth OD

Measured: normalized growth

NC1=NCCN1CC(=O)O
inactive: S. cerevisiae deletion strains, locus YJR043C, strain POL32, active compounds read low 0.98 | S. cerevisiae deletion strains, locus YJR066W, strain TOR1, active compounds read low 0.989 | S. cerevisiae deletion strains, locus YKL009W, strain mrt4, active compounds read low 0.968 | S. cerevisiae deletion strains, locus YKL068W, active compounds read low 0.986 | S. cerevisiae deletion strains, locus YKL085W, strain MDH1 (second series), active compounds read low 0.983 | S. cerevisiae deletion strains, locus YKL085W, strain MDH1, active compounds read low 0.983 | S. cerevisiae deletion strains, locus YKL160W, strain elf1, active compounds read low 1.04 | S. cerevisiae deletion strains, locus YKL190W, strain CNB1, active compounds read low 0.978 | S. cerevisiae deletion strains, locus YKR001C, strain vps1, active compounds read low 0.989 | S. cerevisiae deletion strains, locus YKR026C, strain gcn3, active compounds read low 1.03 | S. cerevisiae deletion strains, locus YKR091W, strain srl3, active compounds read low 1.01 | S. cerevisiae deletion strains, locus YLL001W, strain dnm1, active compounds read low 0.984 | S. cerevisiae deletion strains, locus YLL026W, active compounds read low 1.01 | S. cerevisiae deletion strains, locus YLL041C, strain sdh2, active compounds read low 1.01 | S. cerevisiae deletion strains, locus YLR027C, strain aat2, active compounds read low 1.02 | S. cerevisiae deletion strains, locus YLR039C, strain RIC1, active compounds read low 0.964 | S. cerevisiae deletion strains, locus YLR058C, strain SHM2, active compounds read low 0.975 | S. cerevisiae deletion strains, locus YLR102C, strain apc9, active compounds read low 0.986 | S. cerevisiae deletion strains, locus YLR113W, strain HOG1, active compounds read low 0.983 | S. cerevisiae deletion strains, locus YLR221C, strain rsa3, active compounds read low 0.987 | S. cerevisiae deletion strains, locus YLR258W, strain gsy2, active compounds read low 0.996 | S. cerevisiae deletion strains, locus YLR262C, strain YPT6 (second series), active compounds read low 1.02 | S. cerevisiae deletion strains, locus YLR262C, strain YPT6, active compounds read low 0.958 | S. cerevisiae deletion strains, locus YLR268W, strain sec22, active compounds read low 0.99 | S. cerevisiae deletion strains, locus YLR320W, strain mms22, active compounds read low 0.957 | S. cerevisiae deletion strains, locus YLR330W, strain CHS5, active compounds read low 1 | S. cerevisiae deletion strains, locus YLR342W, strain FKS1 (second series), active compounds read low 1.01 | S. cerevisiae deletion strains, locus YLR342W, strain FKS1, active compounds read low 1.02 | S. cerevisiae deletion strains, locus YLR357W, strain rsc2, active compounds read low 1.03 | S. cerevisiae deletion strains, locus YLR370C, strain arc18, active compounds read low 1.01 | S. cerevisiae deletion strains, locus YLR371W, strain rom2, active compounds read low 0.996 | S. cerevisiae deletion strains, locus YLR384C, strain iki3, active compounds read low 1.01 | S. cerevisiae deletion strains, locus YLR418C, strain cdc73, active compounds read low 0.995 | S. cerevisiae deletion strains, locus YML016C, strain PPZ1, active compounds read low 0.986 | S. cerevisiae deletion strains, locus YML032C, strain rad52, active compounds read low 0.994 | S. cerevisiae deletion strains, locus YML120C, strain ndi1, active compounds read low 0.998 | S. cerevisiae deletion strains, locus YML124C, strain tub3, active compounds read low 0.995 | S. cerevisiae deletion strains, locus YMR058W, strain fet3, active compounds read low 1.02 | S. cerevisiae deletion strains, locus YMR078C, strain ctf18, active compounds read low 0.994 | S. cerevisiae deletion strains, locus YMR125W, strain sto1, active compounds read low 1.02 | S. cerevisiae deletion strains, locus YMR129W, active compounds read low 1 | S. cerevisiae deletion strains, locus YMR205C, strain PFK2, active compounds read low 1.02 | S. cerevisiae deletion strains, locus YMR223W, strain ubp8, active compounds read low 0.992 | S. cerevisiae deletion strains, locus YMR231W, strain pep5, active compounds read low 1.02 | S. cerevisiae deletion strains, locus YMR307W, strain GAS1, active compounds read low 1.05 | S. cerevisiae deletion strains, locus YNL067W, strain RPL9B, active compounds read low 0.966 | S. cerevisiae deletion strains, locus YNL071W, strain lat1, active compounds read low 0.983 | S. cerevisiae deletion strains, locus YNL153C, strain GIM3, active compounds read low 0.989 | S. cerevisiae deletion strains, locus YNL183C, strain NPR1, active compounds read low 0.919 | S. cerevisiae deletion strains, locus YNL209W, strain ssb2, active compounds read low 1.03 | S. cerevisiae deletion strains, locus YNL233W, strain BNI4, active compounds read low 0.974 | S. cerevisiae deletion strains, locus YNL248C, strain rpa49, active compounds read low 1.03 | S. cerevisiae deletion strains, locus YNL250W, strain rad50, active compounds read low 0.973 | S. cerevisiae deletion strains, locus YNL271C, strain bni1, active compounds read low 0.998 | S. cerevisiae deletion strains, locus YNL298W, strain CLA4, active compounds read low 0.996 | S. cerevisiae deletion strains, locus YNL307C, strain MCK1, active compounds read low 0.993 | S. cerevisiae deletion strains, locus YNL322C, strain KRE1 (second series), active compounds read low 1.02 | S. cerevisiae deletion strains, locus YNR049C, strain mso1, active compounds read low 1.01 | S. cerevisiae deletion strains, locus YNR052C, strain pop2, active compounds read low 0.998 | S. cerevisiae deletion strains, locus YOL006C, strain TOP1, active compounds read low 0.944 | S. cerevisiae deletion strains, locus YOL012C, strain htz1 0.788 | S. cerevisiae deletion strains, locus YOL147C, strain pex11, active compounds read low 0.995 | S. cerevisiae deletion strains, locus YOR001W, strain rrp6, active compounds read low 0.966 | S. cerevisiae deletion strains, locus YOR061W, strain CKA2, active compounds read low 0.958 | S. cerevisiae deletion strains, locus YOR069W, strain VPS5, active compounds read low 0.995 | S. cerevisiae deletion strains, locus YOR070C, strain gyp1, active compounds read low 1.02 | S. cerevisiae deletion strains, locus YOR080W, strain dia2, active compounds read low 1.03 | S. cerevisiae deletion strains, locus YOR083W, strain WHI5, active compounds read low 0.959 | S. cerevisiae deletion strains, locus YOR106W, strain vam3, active compounds read low 1.03 | S. cerevisiae deletion strains, locus YOR136W, strain idh2, active compounds read low 0.986 | S. cerevisiae deletion strains, locus YOR144C, strain elg1, active compounds read low 0.992 | S. cerevisiae deletion strains, locus YOR184W, strain ser1, active compounds read low 1.01 | S. cerevisiae deletion strains, locus YOR231W, strain MKK1, active compounds read low 0.966 | S. cerevisiae deletion strains, locus YOR265W, strain rbl2, active compounds read low 0.994 | S. cerevisiae deletion strains, locus YOR270C, strain vph1, active compounds read low 0.924 | S. cerevisiae deletion strains, locus YOR290C, strain snf2, active compounds read low 1.01 | S. cerevisiae deletion strains, locus YOR316C, strain cot1, active compounds read low 0.989 | S. cerevisiae deletion strains, locus YPL051W, strain arl3, active compounds read low 0.997 | S. cerevisiae deletion strains, locus YPL055C, strain LGE1, active compounds read low 0.918 | S. cerevisiae deletion strains, locus YPL078C, strain atp4, active compounds read low 1.03 | S. cerevisiae deletion strains, locus YPL106C, strain sse1, active compounds read low 1.01 | S. cerevisiae deletion strains, locus YPL240C, strain hsp82, active compounds read low 1.01 | S. cerevisiae deletion strains, locus YPL256C, strain CLN2, active compounds read low 0.953 | S. cerevisiae deletion strains, locus YPR119W, strain clb2, active compounds read low 0.983 | S. cerevisiae deletion strains, locus YPR141C, strain kar3, active compounds read low 0.988 | S. cerevisiae deletion strains, locus YPR163C, strain tif3, active compounds read low 0.986 | S. cerevisiae deletion strains, locus YPR167C, strain met16, active compounds read low 0.993 | S. cerevisiae deletion strains, strain wtn01, active compounds read low 0.995 | S. cerevisiae strains, strain wild type, active compounds read low 0.982
